In PubChem BioAssay AID1259418 (Broad Institute, 2018):
In all, about 3,400 compounds went through this assay and about 840 (25%) were called active. Inconclusive results (about 11%) are left out. The list is a sample of the results. Results with a measured potency or affinity are listed apart. A number with no mark means an inactive call.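 How the source made its calls: active means fitted half-maximal concentration of signal decrease at or below twice the sample's top tested concentration; inconclusive means flat curve between -70 and -30 percent, or poor fit; inactive means flat within 30 percent, signal rise, or potency above limit.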

Test: inhibitors of Toxoplasma growth in IFN-γ-primed HeLa – cell-based, ME49Luc, luciferase, 72 h, dose response (AID 1259418)
Details: T. gondii ME49Luc in IFN-y HeLa, active compounds read low, -100% = high-dose IFN-γ control wells; at 19.5 µM unless noted

Compared with `CCOc1ccc(NC(=O)COc2nc(CC)nc3ccccc23)cc1`, `CCOc1ccc(-c2nc(CN(c3ccccc3)S(=O)(=O)c3cccs3)c(C)o2)cc1OC` is lower in max activity: 16% [at 10 µM] for the first, -33.6% [at 10 µM] for the second.

First: Cc1ccc(S(=O)(=O)Nc2ccc3c(c2)C(=O)N([C@H](C)CO)C[C@H](C)[C@H](CN(C)Cc2ccc(C(F)(F)F)cc2)O3)cc1
Second: CCOc1ccc(-c2nc(CN(c3ccc(C)cc3)S(=O)(=O)c3cccs3)c(C)o2)cc1OC
The max activity of the first is lower: 19.4% [at 10 µM] for the first, 101% [at 10 µM] for the second.

Compared with `O=C(C1CCOCC1)N1CC(=O)N2[C@@H](CO)[C@@H](c3ccc(C#CC4CCCCC4)cc3)[C@@H]2C1`, `COc1cccc(C#Cc2ccc([C@H]3[C@@H](C#N)N(C(=O)c4ccccn4)[C@@H]3CO)cc2)c1` is lower in max activity: 25.9% [at 10 µM] for the first, 11.2% [at 10 µM] for the second.

Going from `COc1cccc(-c2nc3c(s2)CN(S(=O)(=O)c2ccc(OC)c(OC)c2)CC3)c1` to `Cc1cccc(CNC2=NCCNC23CCN(S(=O)(=O)c2ccc4c(c2)CCCC4)CC3)c1`, the max activity rises from 6.21% [at 10 µM] to 20.3% [at 10 µM].

Going from `Cc1nc(-c2ccc(F)cc2)sc1-c1ccc(SCc2cccc3ccccc23)nn1` to `O=C(c1ccc2c(=O)n(CCC3=CCCCC3)c(=S)[nH]c2c1)N1CCC(O)(c2cccc(C(F)(F)F)c2)CC1`, the max activity falls from -8.89% [at 10 µM] to -24.9% [at 10 µM].

`O=C(CCCCCn1c(=S)[nH]c2cc3c(cc2c1=O)OCO3)N1CCC(O)(c2cccc(C(F)(F)F)c2)CC1` gave a max activity of -29.1% [at 10 µM].

First: CCOc1ccc(-c2nc3c(s2)CN(S(=O)(=O)c2ccccc2Cl)CC3)cc1
Second: CCc1ccc(S(=O)(=O)N2CCc3nc(-c4ccc(OC)cc4)sc3C2)cc1
The max activity of the first is higher: 22.6% for the first, 9.57% for the second.

Going from `CCOc1ccccc1NC(=O)CN1CCC2(CC1)N=C(c1ccc(F)cc1)C(=O)N2` to `Cc1ccccc1NC(=O)CN1CCC2(CC1)N=C(c1cccc(Cl)c1)C(=O)N2`, the max activity falls from 13% to -14.5%.

Compared with `C[C@]12CCC3=C4CCC(=O)C=C4CC[C@H]3[C@@H]1CC[C@@]2(O)CC#N`, `COc1ccc(CNC2=NCCNC23CCN(S(=O)(=O)c2ccc4c(c2)CCCC4)CC3)cc1` is lower in max activity: 15.3% for the first, -31.9% for the second.

First: Cc1ccc(N2CCC[C@]3(C(=O)O)CN(CCN(C)C)C[C@H]3C2)nn1
Second: CN(C)CCO[C@@H]1CN(C(=O)Cc2ccsc2)[C@H]2CCCO[C@@H]12
The max activity of the first is higher: 40.3% for the first, 38.7% for the second.

Going from `CSc1cccc(NC(=O)CN2CCC3(CC2)N=C(c2ccc(Cl)cc2)C(=O)N3)c1` to `Cc1cccc(NC(=O)CN2CCC3(CC2)N=C(c2ccc(Cl)cc2)C(=O)N3)c1`, the max activity rises from -30.9% to 17.4%.

Compared with `CSc1cccc(NC(=O)CN2CCC3(CC2)N=C(c2cccc(F)c2)C(=O)N3)c1`, `Cc1cccc(-c2ccc(C3[C@H]4CNC[C@@H]3N4Cc3cccc(F)c3)cc2)c1` (stereo partly drawn) is lower in max activity: 27.3% for the first, 19.8% for the second.

Compared with `Clc1ccc(-c2nc(N3CCc4ccccc43)c3ccccc3n2)cc1`, `COc1ccc(-c2nc(NCC3CCN(Cc4ccccc4F)CC3)c3ccccc3n2)cc1` is lower in max activity: -11.3% for the first, -29.4% for the second.

Compared with `Cc1oc(-c2ccccc2)nc1Cn1nnc(-c2nc(-c3ccc(F)c(Br)c3)no2)c1C`, `CSc1ccc(-c2noc(-c3nnn(Cc4nc(-c5ccc(C)cc5)oc4C)c3C)n2)cc1` is lower in max activity: 9.89% for the first, 4.87% for the second.

Going from `N#C[C@H]1N[C@@H](CO)[C@H]1c1ccc(C#CC2CCCCC2)cc1` to `Cc1ccc(-c2coc(-c3ccc(NC(=O)C4CCCCC4)cc3)n2)c(C)c1`, the max activity falls from 49.7% to -13.8%.

Going from `Fc1cccc(-c2ccc(C3[C@H]4CNC[C@@H]3N4Cc3cncnc3)cc2)c1` (stereo partly drawn) to `N#CCSC1=Nc2ccccc2C2=NC(CC(=O)NCc3ccc(F)cc3)C(=O)N12` (stereo not drawn), the max activity falls from 50.5% to 44.3%.

Going from `O=C(Nc1ccccc1)Nc1ccc(-c2nc(-c3ccccc3)co2)cc1` to `COc1ccc(C(=O)N2CCC[C@@H]2C(=O)NCCc2csc(-c3ccccc3)n2)cc1`, the max activity falls from 51.3% to -13.9%.

Going from `COc1ccccc1-c1nc(C)c(-c2ccc(SCc3ccc(C)cc3)nn2)s1` to `COc1ccc(C(=O)Nc2ccc3c(c2)CCC(=O)N3C)c(C)c1`, the max activity rises from -14.3% to 42.4%.

Compared with `O=S(=O)(c1ccc2c(c1)CCCC2)N1CCC2(CC1)NCCN=C2NCc1cc(F)cc(F)c1`, `CC(C)CN(C[C@@H](O)[C@H](Cc1ccccc1)NC(=O)O[C@H]1CO[C@H]2OCC[C@H]21)S(=O)(=O)c1ccc(N)cc1` is lower in max activity: 16.7% for the first, 7.57% for the second.

`CCn1cc(NC(=O)c2cccc(CN3C[C@@H](C)O[C@@H](C)C3)c2)nn1` gave a max activity of 30.6%.

Going from `O=C(c1cccc(F)c1)N1CCC2(CC1)Nc1ccc(Cl)cc1-n1cccc12` to `Cc1ccc2c(c1C)-n1cccc1C1(CCN(C(=O)Cc3ccccc3)CC1)N2`, the max activity falls from 9.53% [at 0.68 µM] to 4.08% [at 0.68 µM].

Going from `COc1cccc(NC(=O)CN2CCC3(CC2)N=C(c2cccc(Cl)c2)C(=O)N3)c1` to `COC(=O)c1ccc(NC(=O)Nc2ccc(-c3nc(-c4cc(C)ccc4C)co3)cc2)cc1`, the max activity rises from -20.4% [at 0.68 µM] to -6.97% [at 0.68 µM].

First: Cc1nc(CCNC(=O)[C@H]2CCCN2S(=O)(=O)c2cccc(Cl)c2)cs1
Second: Cc1cccc(N2CCN(C(=O)c3ccc(-c4csc(C5CC5)n4)cc3)CC2)c1C
The max activity of the first is higher: -9.1% [at 0.35 µM] for the first, -9.59% [at 0.35 µM] for the second.

First: COc1ccccc1NC(=O)CN1CCC2(CC1)N=C(c1cccc(C)c1)C(=O)N2
Second: Cc1cccc(CN2CCC(CNc3nc(-c4ccc(Cl)cc4)nc4ccccc34)CC2)c1
The max activity of the first is higher: 13.7% [at 0.35 µM] for the first, -45.1% [at 0.35 µM] for the second.

Compared with `Cc1[nH]c2ccccc2c1C(=O)C(=O)NC1CC(=O)N(c2cccc(F)c2)C1` (stereo not drawn), `COc1ccc(-c2nc(Nc3cccc(SC)c3)c3ccccc3n2)cc1` is lower in max activity: 13.3% [at 0.35 µM] for the first, 8.11% [at 0.35 µM] for the second.

Going from `CCOc1ccc(CC(=O)N2CCC3(CC2)Nc2ccc(C)c(C)c2-n2cccc23)cc1OCC` to `COc1ccc2c(c1)NC1(CCN(C(=O)Cc3ccc(F)cc3)CC1)c1cccn1-2`, the max activity rises from -7.59% [at 0.35 µM] to 12.9% [at 0.35 µM].

Work on `COc1ccccc1-c1nc(C)c(-c2ccc(SCc3cc(C)ccc3C)nn2)s1` yielded a max activity of -11.2% [at 0.35 µM].

Compared with `CCOc1ccc(-c2nc(CN(c3ccc(OC)cc3)S(=O)(=O)c3ccc(C)cc3)c(C)o2)cc1`, `COc1ccc(-c2nc(NCc3ccc(F)cc3)c3ccccc3n2)cc1` is higher in max activity: 8.75% [at 1.35 µM] for the first, 18.6% [at 1.35 µM] for the second.

Compared with `Cc1ccc(C2=NC3(CCN(CC(=O)Nc4ccc(Cl)cc4)CC3)NC2=O)cc1`, `COc1cccc(NC(=O)CN2CCC3(CC2)N=C(c2ccc(Cl)cc2)C(=O)N3)c1` is lower in max activity: 19.9% [at 1.35 µM] for the first, -17.6% [at 1.35 µM] for the second.

For `Cc1oc(-c2cccc(Cl)c2)nc1Cn1nnc(-c2nc(-c3ccncc3)no2)c1C`, the max activity was -5.43% [at 1.35 µM].

First: COc1ccccc1NC(=O)N1CCc2nc(-c3ccc(OC)c(OC)c3)sc2C1
Second: COc1cc(C(=O)N2CCC3(CC2)Nc2ccc(C)c(C)c2-n2cccc23)cc(OC)c1OC
The max activity of the first is lower: 6.68% [at 0.16 µM] for the first, 7.01% [at 0.16 µM] for the second.

Going from `COc1cccc(NC(=O)Nc2ccc(-c3nc(-c4cc(C)ccc4C)co3)cc2)c1` to `CCc1nc(OCC(=O)Nc2cccc(OC)c2)c2ccccc2n1`, the max activity rises from 10.1% [at 0.16 µM] to 13.8% [at 0.16 µM].

Compared with `CCc1ccc(NC(=O)N2CCN(Cc3nc(-c4ccccc4C)oc3C)CC2)cc1`, `CCCn1c(=S)[nH]c2cc(C(=O)N3CCC(O)(c4cccc(C(F)(F)F)c4)CC3)ccc2c1=O` is lower in max activity: 20.1% [at 0.16 µM] for the first, 18.8% [at 0.16 µM] for the second.

Going from `COc1ccc(NC(=O)CN2CCC3(CC2)N=C(c2ccc(C)cc2)C(=O)N3)c(OC)c1` to `COc1ccc(-c2nc(NCc3ccc(C)cc3)c3ccccc3n2)cc1`, the max activity falls from -8.99% [at 5 µM] to -20.6% [at 5 µM].

First: COc1cccc(S(=O)(=O)N2CC[C@@H]3[C@H]2c2cc(C#Cc4cccnc4)ccc2N[C@@H]3CO)c1
Second: CCOC(=O)C1CCC(CNC(=O)Nc2ccc(-c3nc(-c4ccccc4)co3)cc2)CC1 (stereo not drawn)
The max activity of the first is higher: 31.2% [at 5 µM] for the first, -11.7% [at 5 µM] for the second.

`CCC(CC)C(=O)N1CCC(C(=O)NCCc2csc(-c3ccccc3)n2)CC1` gave a max activity of 5.84% [at 5 µM].

Compared with `COc1ccc(C2=NC3(CCN(CC(=O)Nc4cccc(Cl)c4)CC3)NC2=O)cc1`, `Cc1cccc(C2=NC3(CCN(C(=O)c4ccc(C(C)(C)C)cc4)CC3)NC2=O)c1` is higher in max activity: -14.8% [at 2.6 µM] for the first, 16.7% [at 2.6 µM] for the second.

Going from `COc1ccc(C)cc1Nc1nc(-c2ccc(Cl)cc2)nc2ccccc12` to `COc1ccc(-c2nc(NCC3CCN(Cc4ccc(Cl)cc4)CC3)c3ccccc3n2)cc1`, the max activity rises from -11.5% [at 2.6 µM] to 14.4% [at 2.6 µM].

`COc1ccc2c(c1)NC1(CCN(C(=O)c3ccc(C)c(C)c3)CC1)c1cccn1-2` showed a max activity of -9.14% [at 2.6 µM].

With `N#C[C@H]1[C@H](c2ccc(C#Cc3ccccc3F)cc2)[C@@H](CO)N1C(=O)c1cccnc1` the max activity was -13.1% [at 2.35 µM].
